Screens: PubChem, National Center for Advancing Translational Sciences (NCATS)
The full list was thinned out, with hits kept by preference.
Tb PFK inh-1 – qHTS Assay to Find Inhibitors of T. brucei phosphofructokinase | T. brucei PFK, ADP-Glo luminescence | Potency, µM (top dose mostly 57.5 µM), for the others: at the top dose activity, negative = inhibition, actives largely listed as inhibitors | 0.17% of 330,000 active | AID 485367, 2010;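 further: potency means the concentration at half of the fitted maximal effect; 0% = uninhibited 1x PFK enzyme wells and -100% = no-enzyme wells; nearly all actives have a fitted effect of over 60% in size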
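Compounds were pin-transferred as a titration series up to 57 uM into substrate buffer (0.5 mM F6P, 0.1 mM ATP, pH 8.0), then 1.25 nM PFK was added and reactions ran 45 min before ADP-Glo detection.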
PI5P4K alpha inh – qHTS for Inhibitors of phosphatidylinositol 5-phosphate 4-kinase (PI5P4K) | Phosphatidylinositol 5-phosphate 4-kinase type-2 alpha (Homo sapiens), P48426 | PI5P4Kalpha enzyme, ADP-Glo luminescence, 60 min; active compounds read low | max response, % | 1.2% of 330,000 active; active means max response of -50% or lower; inconclusive means between -30% and -50%; inactive means -30% or higher; further: value at the top dose of about 77 µM; on the % scale 0 is the no-effect control and ±100 the full control effect
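qHTS, 1536-well: enzyme/substrate mix, compound by pin tool, 5 microM ATP final; RT 60 min; ADP-Glo reagents 1 (45 min) then 2 (30 min); luminescence.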
PI4K2A inh – qHTS for small molecular inhibitors of PI4K2A; Phosphatidylinositol 4-kinase type 2-alpha (Homo sapiens), Q9BTU6; purified PI4K2A, ADP-Glo luminescence, 1 h; active compounds read low; activity change, negative = inhibition, % at 76.9 µM; 0.13% of 420,000 active; AID 1346378, 2018; in the data active means activity change below about -50%; inconclusive means mostly about -30% to -49%;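 further: -100% = wells without enzyme as full effect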
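In this quantitative HTS, ADP production by PI4K2A was quantified luminescently after 1 h at ambient temperature; 100 microM adenosine served as plate-quality control.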
Pin1 inh – qHTS Assay to Find Inhibitors of Pin1; Peptidyl-prolyl cis-trans isomerase NIMA-interacting 1 (Homo sapiens), Q13526; Pin1 FP peptide displacement, HiFluor488, 10 min; Potency, µM (highest dose often 115 µM), inactives show top-dose activity, negative = inhibition, hits mostly inhibitors; 0.009% of 390,000 active; AID 504891, 2011; active means well fitted inhibition curve with a large enough effect in the polarisation, with a control signal flat, not every such curve was filed as active; inconclusive means small, poorly fitted or top-dose-only effect, or effect the other way, or a change in a side signal; inactive means no such curve, though single readings can be large or run the other way; the % refers to the polarisation; further: potency means the concentration at half of the fitted maximal effect; on the % scale 0 is the no-effect control and ±100 the full control effect
Tb PGK inh – qHTS Assay to Find Inhibitors of Phosphoglycerate Kinase; AID 602233, 2012; 0.043% of 380,000 active; PGK/GAPDH coupled, Kinase-Glo luminescence, 60 min; Phosphoglycerate kinase, glycosomal (Trypanosoma brucei brucei), P07378; Potency, µM (top dose mostly 57.5 µM), inactives show top-dose activity change, negative = inhibition, actives largely listed as inhibitors; further: potency means the concentration at half of the fitted maximal effect; on the % scale 0 is the no-effect control and ±100 the full control effect; nearly all actives have a fitted effect of over 60% in size
Target sequence (P07378 whole entry, looked up): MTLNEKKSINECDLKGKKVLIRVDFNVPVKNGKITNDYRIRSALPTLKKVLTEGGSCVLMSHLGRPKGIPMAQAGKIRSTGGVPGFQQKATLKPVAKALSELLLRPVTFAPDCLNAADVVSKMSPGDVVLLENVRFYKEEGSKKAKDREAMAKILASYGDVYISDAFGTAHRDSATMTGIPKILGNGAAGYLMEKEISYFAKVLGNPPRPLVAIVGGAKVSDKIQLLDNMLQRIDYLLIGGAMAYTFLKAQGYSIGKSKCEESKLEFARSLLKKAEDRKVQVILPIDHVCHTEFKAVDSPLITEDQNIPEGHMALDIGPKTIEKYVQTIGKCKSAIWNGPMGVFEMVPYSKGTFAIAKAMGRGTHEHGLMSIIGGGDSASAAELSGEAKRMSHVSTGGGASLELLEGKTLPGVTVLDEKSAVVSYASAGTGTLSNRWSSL
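Recombinant glycosomal PGK reaction used 1,3-bisphosphoglycerate generated in-well by GAPDH (100nM final) in 100mM TEA pH 7.6, 5mM MgCl2, 0.01% Tween-20. After 60 minutes at room temperature, ATP was read by Kinase-Glo Plus luminescence end-point.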
Tb PFK KinaseGlo – Tb PFK orthogonal confirmatory assay using ATP depletion (Kinase-Glo Plus) as an alternative measure of Tb PFK activity: Hit Validation. shares compounds with Tb PFK inh-1. Tb PFK enzyme, ATP depletion, Kinase-Glo Plus luminescence. Potency, µM (highest dose often 57.5 µM), for inactives: top-dose inhibition. 47% of 1,100 active. AID 504636, 2011; calls by dose curve; further: potency means the concentration at half of the fitted maximal effect; nearly all actives have a fitted effect of over 60% in size
Tb PFK inh-2 – Inhibitors of T. brucei phosphofructokinase: Hit Validation; AID 504637, 2011; Potency, µM (titrated, usually from 57.5 µM), for inactives: at the top dose activity change, negative = inhibition, hits mostly inhibitors; purified T. brucei PFK, ADP-Glo luminescence, 45 min; 41% of 1,100 active; shares compounds with Tb PFK inh-1;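 further: potency means the concentration at half of the fitted maximal effect; plate controls were full PFK enzyme control for no effect and no enzyme control for full effect; nearly all actives have a fitted effect of over 60% in size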
Numbers without * were called inactive; i = inactive; ? = inconclusive; nt = not tested or not shown. Unless noted, the call rests on the fitted dose curve; in most records, active means well fitted curve in the direction sought with a large enough effect; inconclusive means small, poorly fitted or top-dose-only effect, or another doubt; inactive means no such curve, though single readings can be large; an effect the other way counts as inactive or inconclusive.

SMILES	Tb PFK inh-1	PI5P4K alpha inh	PI4K2A inh	Pin1 inh	Tb PGK inh	Tb PFK KinaseGlo	Tb PFK inh-2
O=C1CC(c2ccccc2Br)c2c(c3ccccc3oc2=O)O1 (stereo unspecified)	nt	nt	-4	-4%	-1%	nt	nt
CCSc1nnc(NC(=O)c2cccn(Cc3ccccc3Cl)c2=O)s1	nt	nt	-8	-7%	-10%	nt	nt
O=C(Cc1ccc(Br)cc1)Nc1cccc(S(=O)(=O)N2CCOCC2)c1	?	19	-3	3%	-8%	?	?
Cc1cc(NC(=O)COC(=O)CSCc2ccc(Cl)c(Cl)c2)no1	?	14	0	1%	-5%	?	?
O=C(Cc1ccc(Cl)c(Cl)c1)N/N=C/c1cccnc1	12µM*	0	-1	3%	-3%	5.4µM*	12µM*
Cc1cccc(NC(=O)COc2ccc(/C=N\n3cnnc3)cc2)c1	?	-5	4	-1%	-10%	?	-18%
COc1ccc(NC(=O)CN(C)C(=O)c2cc3c(s2)CCC3)cc1	?	-69*	-17	nt	?	?	?
C=C(C)[C@H]1Cc2c(ccc3c2O[C@@H]2COc4cc(OC)c(OC)cc4[C@@H]2C3=O)O1	nt	nt	5	nt	nt	nt	nt
CCn1c(CCNC(=O)c2ccc(OC)cc2)nnc1SCc1ccc(Cl)c(Cl)c1	17µM*	5	1	3%	-5%	12µM*	24µM*
Cc1cccc(C)c1NC(=S)Nc1ccc(Cl)c(Cl)c1	21µM*	0	7	-1%	-5%	?	-14%
COc1ccc(C(=O)Nc2ccc3c(c2)N(C)C(=O)c2ccccc2S3)cc1OC	nt	nt	0	21%	-16%	nt	nt
Oc1ccc(-c2cn3c(n2)SCC3)cc1O	?	-13	-5	-1%	?	2.4µM*	4.8µM*
COc1cc2c(cc1OC)CN(c1ccc([N+](=O)[O-])c(C(F)(F)F)c1)CC2	?	-6	7	12%	i	?	?
Cc1[nH]c(=S)sc1Cc1ccc(Cl)c(Cl)c1	19µM*	nt	nt	nt	nt	27µM*	24µM*
CN[C@@H](C)[C@H](O)c1ccccc1	nt	nt	0	nt	nt	nt	nt
Cc1nn(Cc2ccc(Cl)c(Cl)c2)c(C)c1NC(=O)c1cc(-c2ccco2)on1	4.8µM*	nt	-8	65%	2%	2.7µM*	6µM*
Cc1cc(NS(=O)(=O)c2ccc(NC(=O)Cc3ccc(Cl)c(Cl)c3)cc2)no1	1.2µM*	-1	-3	-4%	-3%	0.43µM*	0.76µM*
O=C(Nc1ccccc1-c1ccc(Cl)cc1)c1cccnc1Cl	nt	nt	i	nt	nt	nt	nt
O=C1NC(=O)N(c2ccccc2)C(=O)/C1=C/C=C/c1ccco1	?	?	-27	?	-5%	nt	nt
COc1ccc(N2CCN(CCCN)CC2)cc1	nt	0	4	-1%	1%	nt	nt
